High-throughput results (PubChem)
Rows were chosen to be rich in hits. Some 19% of all compounds tested hit in one or more screens of this group.
DT40 TDP1 CPT: DT40-hTDP1 cell growth loss with CPT; chicken DT40 Tdp1-/-;hTDP1 cells + 20 nM CPT, ATP luminescence, 48 h; Potency, µM (top dose mostly 46.2 µM), for the others: top-dose activity change, negative = growth inhibition, usual class: inhibitors; actives 12% (n = 420,000); note: potency is the fitted concentration of half-maximal effect; nearly all actives have a fitted effect of over 55% in size
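Chicken DT40 Tdp1-/- cells stably complemented with human TDP1 were seeded at 400 cells/well in medium containing 20 nM camptothecin, exposed to pin-transferred compounds, and grown at 37 °C for at least 48 hr. Viability was read as ATP luminescence.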
IL1B secr inh: blocks inflammasome-driven IL-1 beta release | THP-1 LPS/ATP IL-1B secretion, AlphaLISA, 16 h; hits give low values | activity change, % at 57.5 µM | actives 4.7% (n = 360,000) | AID 743279; in the data active = activity change below about -50%; inconclusive = mostly about -30% to -49%
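THP-1 cells pretreated 1 hr with compounds (up to 57.5 uM final), then stimulated with LPS (250 ng/mL final) plus ATP (1.25 mM final); secreted IL-1B measured by AlphaLISA after 16 hr, decreased signal indicating inhibition.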
DT40 TDP1 no CPT: qHTS for Inhibitors of human tyrosyl-DNA phosphodiesterase 1 (TDP1): qHTS in cells in absence of CPT | DT40 Tdp1-/- hTDP1 cells, no CPT, ATP luminescence, 48 h | Potency, µM (doses to about 46.2 µM), for inactives: top-dose activity change, negative = growth inhibition, usual class: inhibitors | actives 15% (n = 420,000); note: potency is the fitted concentration of half-maximal effect; nearly all actives have a fitted effect of over 55% in size
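DT40 Tdp1-/-;hTDP1 cells, no CPT (DMSO vehicle only), 400 cells/well; compounds pin-transferred; ≥48 hr, 37 °C; CellTiter-Glo 30 min RT dark, luminescence read.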
HT1080NT lethal: kills 2HG-producing HT-1080-NT fibrosarcoma cells. HT-1080-NT fibrosarcoma viability, CellTiter-Glo ATP luminescence, 48 h. Potency, µM (highest dose often 46.1 µM), inactives show at the top dose activity, negative = less viability, most hits filed as cytotoxic. actives 1.6% (n = 360,000);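 note: NT is the 2HG producing partner of a matched IDH1 knockdown line; potency is the fitted concentration of half-maximal effect; 0% = DMSO-treated cells and -100% = media-only wells without cells; nearly all actives have a fitted effect of over 55% in size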
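Compounds were tested in concentration-response format on HT-1080-NT cells for 48 hours at 37 degrees C. Cell viability came from CellTiter-Glo luminescence; curves were classified by r2, response magnitude and activity.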
HT1080 IDH1KD tx: HT-1080 IDH1 knockdown cell toxicity (counter line). actives 2% (n = 360,000). HT-1080 IDH1 knockdown viability, ATP luminescence, 48 h. Potency, µM (series often up to 46.1 µM), for the others: at the top dose activity, negative = toxicity, usual class: cytotoxic;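 note: potency is the fitted concentration of half-maximal effect; 0% = DMSO wells and -100% = cell-free medium wells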
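In this qHTS, HT-1080 cells depleted of IDH1 are exposed for 48 h at 37 °C to compound titrations. Toxicity is scored from CellTiter-Glo luminescence, with DMSO as full viability and medium alone as none.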
An asterisk follows results filed as active; ? = inconclusive; nt = no result given. Unless noted, calls come from the whole dose curve; as a rule, active = well fitted curve in the direction sought with a large enough effect; inconclusive = small, poorly fitted or top-dose-only effect, or another doubt; inactive = no such curve, though single readings can be large; an effect the other way counts as inactive or inconclusive. Unless noted, % is set by controls: 0 for no effect and ±100 for the full control effect.

SMILES | DT40 TDP1 CPT | IL1B secr inh | DT40 TDP1 no CPT | HT1080NT lethal | HT1080 IDH1KD tx
COc1ccc(N2CCN(c3ncnc4scc(-c5ccc(C)cc5)c34)CC2)cc1 | ? | 40 | ? | -6% | 2%
COC(=O)c1ccc(Cn2cc(/C=C\[N+](=O)[O-])c3ccccc32)o1 | ? | -102* | ? | ? | ?
CCCSc1ccc([C@H]2N[C@@](Cc3ccccc3)(C(=O)OC)[C@H]3C(=O)N(CC)C(=O)[C@@H]23)cc1 | 18µM* | -12 | 18µM* | 9% | 2%
CCOC(=O)Cc1csc(NC(=O)CC)n1 | 8% | 12 | -3% | 8% | 9%
COc1ccc(OC)c(N=C(C)C2=C(O)COC2=O)c1 | ? | 42 | ? | -3% | -8%
O=C(NCCc1ccccc1)C1(c2cccs2)CCOCC1 | -15% | nt | -23% | nt | nt
O=C(CCCCCN1C(=O)[C@@H]2Cc3ccccc3CN2C1=O)Nc1cccc(F)c1 | ? | -4 | 15µM* | -24% | -9%
Cc1cc(S(=O)(=O)NCc2ccco2)c(C)cc1Cl | ? | 1 | ? | -14% | -2%
Cc1oc(-c2ccc(Cl)cc2)nc1CS(=O)CC(=O)NC1CCCC1 (stereo not drawn) | -27% | 2 | 10% | 1% | -1%
COc1cc2c(cc1OC)C(CCc1ccccc1)=NCC2 | ? | -18 | 16µM* | -1% | -9%
CC(=O)N1c2ccc(S(=O)(=O)N3CCCC3)cc2CC1C(=O)Nc1cc(C)cc(C)c1 (stereo not drawn) | ? | 13 | 23µM* | 0% | -4%
Fc1ccc(Cn2nnnc2C(c2cccs2)N2CCN(C3CCCCC3)CC2)cc1 (stereo not drawn) | 15µM* | 0 | 16µM* | 0% | -1%
NNc1ncnc2scc(-c3ccc(Cl)cc3)c12 | ? | 55 | ? | -3% | 2%
COCCNC(=O)Cc1c(C)c2c(cc(C)c3c(C(C)(C)C)coc32)oc1=O | 9.2µM* | -24 | 15µM* | 6.5µM* | 8.2µM*
O=C(NCCCN1CCN(c2ccccc2F)CC1)C1CCN(S(=O)(=O)c2cccs2)CC1 | 13µM* | 10 | ? | 2% | -21%
O=C(N/N=C/c1cn(-c2ccccc2)nc1-c1cccs1)c1ccncc1 | ? | -6 | ? | 2% | -14%
COc1ccc(NC(=O)c2sc3nc(C)nc(N4CCN(c5ccccn5)CC4)c3c2C)cc1Cl | ? | nt | 21µM* | -10% | 2%
COC(CNC(=O)CCc1c(C)nc2c(-c3ccc(F)cc3)c(C)nn2c1C)OC | -11% | -2 | ? | -18% | -9%
CCOC(=O)c1oc2nc(CC(C)C)c3c(c2c1N)CCCC3 | 23µM* | -29 | 23µM* | -21% | -11%
CCS(=O)(=O)N1CCCC(C(=O)NCCCOC)C1 (stereo not drawn) | 1% | 12 | 9% | 19% | 11%
N#CCSc1ncnc2sc3c(c12)CCC3 | -7% | -27 | -19% | 0% | 2%
CCCCCCn1c(N2CCN(c3ccccc3)CC2)nc2c1c(=O)n(C)c(=O)n2C | ? | -2 | 21µM* | 12% | -1%
O=C(NNc1ccccc1)c1sc2ccccc2c1Cl | ? | nt | ? | -15% | ?
CS(=O)(=O)c1oc(-c2ccc(F)cc2)nc1S(=O)(=O)c1ccc(Cl)cc1 | 0.58µM* | nt | 0.82µM* | nt | nt
Cc1ccc(SCC(=O)NNC(=O)CCS(=O)(=O)c2ccccc2)cc1 | 1% | 10 | 5% | 0% | -1%
SMILES | DT40 TDP1 CPT | IL1B secr inh | DT40 TDP1 no CPT | HT1080NT lethal | HT1080 IDH1KD tx
CCCCCc1c(C)nc(Nc2ccc(F)cc2)[nH]c1=O | ? | -3 | 16µM* | ? | ?
CCOC(=O)C1=C(O)/C(=C/c2cn(CC(=O)N3CCCC3)c3ccccc23)SC1=Nc1ccccc1 | 18µM* | ? | 18µM* | -1% | 5%
CC1CCN(S(=O)(=O)c2cccc(C(=O)Nc3ccccc3)c2)CC1 | -4% | -54* | ? | -11% | -15%
COc1ccc(-c2noc3c2-c2nc(-c4cccc(C)c4)sc2CC3)cc1 | -23% | 0 | -3% | 8% | 12%
CC1(C(=O)NS(=O)(=O)c2ccc(C#N)cc2)CCN1C(=O)CC1CCCCC1 (stereo not drawn) | -10% | 40 | -9% | 7% | 29%
O=C(NCCCN1CCCC1=O)C1CCN(S(=O)(=O)c2cccc(C(F)(F)F)c2)CC1 | -16% | 10 | -23% | -1% | 0%
O=C(c1ccc(N2CCN(S(=O)(=O)c3ccccc3)CC2)c([N+](=O)[O-])c1)N1CCOCC1 | ? | 4 | 21µM* | 0% | -4%
CCCn1c(=O)c2sccc2n2c(CCCC(=O)N3CCN(c4ccccc4OC)CC3)nnc12 | 18µM* | nt | ? | nt | nt
CCc1ccc(NC(=S)N2CCN(c3cccc(C(F)(F)F)c3)CC2)cc1 | ? | -3 | ? | -1% | 0%
COc1ccc2c(c1)[C@H]1[C@H](CO2)[C@H](c2ccccc2)[C@]2(C)C(=O)Nc3ccc(F)cc3C(=O)N12 | ? | -57* | ? | ? | ?
Cc1cc(C)c2nc(NCCCNC(=S)NCCCN(C)C)c(C#N)cc2c1 | 5.8µM* | -21 | 5.8µM* | ? | ?
COc1cccc(-c2oc3c(c2-c2ccc(OC)nc2)C(O)CCC3)c1 (stereo not drawn) | -20% | -11 | ? | 1% | -15%
CCOC(=O)c1c(NC(=O)CSc2nnc(-c3cccc(C)c3)n2CC)sc(C(C)=O)c1C | 23µM* | ? | 23µM* | -14% | ?
O=C(C(Sc1ccccc1)c1ccccc1)N1CCN(c2ccccc2F)CC1 (stereo not drawn) | ? | -9 | 23µM* | -14% | -26%
CCc1nn2c(-c3ccccc3OC)ccnc2c1-c1ccccc1 | ? | nt | 21µM* | nt | nt
NC(=S)N=Nc1c(O)cc(O)c2[nH]c(=O)ccc12 | -1% | 0 | -14% | 4% | 15%
O=C(CNS(=O)(=O)c1ccc(Br)s1)NCCc1ccc(Cl)cc1 | -15% | -12 | ? | 4% | -4%
O=C(CCN1C(=O)C2CC=CCC2C1=O)Nc1ccc(S(=O)(=O)N2CCCCC2)cc1 (stereo not drawn) | -29% | -4 | -28% | -3% | -8%
CS(=O)(=O)c1ccc(Cl)c(NC(=O)CSc2n[nH]c(-c3cccs3)n2)c1 | -21% | 23 | ? | -28% | -4%
